Key:
Test in all cases: log2 ratio of Biotin-Ahx-Ub-VS probe labelling (fragment/DMSO); higher = less target engagement (more negative = stronger competition), active = hit call of the paper (q ≤ 0.05, log2 ratio ≤ -1)
Conditions in all cases: compound concentration: 200 uM; treatment time: 3 h
[1] = target: T1, USP42 (UniProt Q9H9J4)
T1 sequence (whole entry): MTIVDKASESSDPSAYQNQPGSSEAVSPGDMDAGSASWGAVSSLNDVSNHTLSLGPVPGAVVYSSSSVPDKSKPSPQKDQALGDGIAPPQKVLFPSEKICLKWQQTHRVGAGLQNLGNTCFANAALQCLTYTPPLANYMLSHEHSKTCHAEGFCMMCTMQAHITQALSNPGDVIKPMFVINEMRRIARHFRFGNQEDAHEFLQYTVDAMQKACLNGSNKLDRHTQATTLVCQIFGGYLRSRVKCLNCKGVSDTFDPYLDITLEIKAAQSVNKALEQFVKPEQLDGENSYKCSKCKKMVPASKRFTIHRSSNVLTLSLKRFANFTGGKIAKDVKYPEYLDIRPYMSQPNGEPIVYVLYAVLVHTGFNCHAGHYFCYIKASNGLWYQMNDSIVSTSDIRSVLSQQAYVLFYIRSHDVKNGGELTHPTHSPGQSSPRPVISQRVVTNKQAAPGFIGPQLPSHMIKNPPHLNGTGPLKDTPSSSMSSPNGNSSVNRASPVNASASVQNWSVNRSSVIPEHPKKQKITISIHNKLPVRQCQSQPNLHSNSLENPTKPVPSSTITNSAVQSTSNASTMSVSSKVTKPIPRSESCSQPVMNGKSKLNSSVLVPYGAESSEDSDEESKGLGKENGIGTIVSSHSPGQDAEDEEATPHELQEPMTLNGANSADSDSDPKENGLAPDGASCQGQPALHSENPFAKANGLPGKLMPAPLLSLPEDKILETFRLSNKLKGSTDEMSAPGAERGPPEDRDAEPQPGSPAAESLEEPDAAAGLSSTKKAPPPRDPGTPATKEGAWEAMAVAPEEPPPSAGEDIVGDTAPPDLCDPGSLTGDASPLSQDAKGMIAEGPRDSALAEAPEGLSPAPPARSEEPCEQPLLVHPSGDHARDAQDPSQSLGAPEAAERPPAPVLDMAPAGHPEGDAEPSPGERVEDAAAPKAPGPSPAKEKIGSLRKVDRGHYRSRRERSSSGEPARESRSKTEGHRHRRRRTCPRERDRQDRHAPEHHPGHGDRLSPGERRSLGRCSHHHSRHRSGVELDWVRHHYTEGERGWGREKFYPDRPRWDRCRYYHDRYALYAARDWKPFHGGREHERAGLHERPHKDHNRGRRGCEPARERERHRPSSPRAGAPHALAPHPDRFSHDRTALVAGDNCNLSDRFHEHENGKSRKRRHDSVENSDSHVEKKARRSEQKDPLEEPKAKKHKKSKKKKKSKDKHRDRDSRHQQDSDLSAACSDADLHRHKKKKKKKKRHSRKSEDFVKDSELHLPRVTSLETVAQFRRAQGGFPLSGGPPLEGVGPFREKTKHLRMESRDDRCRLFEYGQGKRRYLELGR
Procedure, shortened: (§1)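 The table lists average log2 ratios of fragment over vehicle, from an unpaired t-test on global-median-normalised Spectronaut label-free quantities. Proteins with ≥2 unique peptides were used. Samples were HEK293T lysate (495 µg) treated in triplicate with fragment at 200 µM or vehicle for 3 h, then with Biotin-Ahx-Ub-VS (0.5 µM final) for 1 h, with labelled DUBs NeutrAvidin-enriched and run by diaPASEF LC-MS/MS.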

[2] = target: USP46 (UniProt P62068)
Sequence of USP46 (P62068 whole entry): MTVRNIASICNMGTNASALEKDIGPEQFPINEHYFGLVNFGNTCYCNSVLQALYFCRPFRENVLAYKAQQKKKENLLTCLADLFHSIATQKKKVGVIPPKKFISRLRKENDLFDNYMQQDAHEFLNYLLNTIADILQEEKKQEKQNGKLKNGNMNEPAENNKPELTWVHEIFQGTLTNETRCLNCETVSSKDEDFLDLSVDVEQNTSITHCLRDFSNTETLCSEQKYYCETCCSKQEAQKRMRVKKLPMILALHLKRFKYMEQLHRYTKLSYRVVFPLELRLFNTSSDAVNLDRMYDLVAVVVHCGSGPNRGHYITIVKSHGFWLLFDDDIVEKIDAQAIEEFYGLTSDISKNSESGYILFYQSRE
Procedure, shortened: as §1

[3] = target: T2, USP47 (UniProt Q96K76)
T2 sequence (whole entry): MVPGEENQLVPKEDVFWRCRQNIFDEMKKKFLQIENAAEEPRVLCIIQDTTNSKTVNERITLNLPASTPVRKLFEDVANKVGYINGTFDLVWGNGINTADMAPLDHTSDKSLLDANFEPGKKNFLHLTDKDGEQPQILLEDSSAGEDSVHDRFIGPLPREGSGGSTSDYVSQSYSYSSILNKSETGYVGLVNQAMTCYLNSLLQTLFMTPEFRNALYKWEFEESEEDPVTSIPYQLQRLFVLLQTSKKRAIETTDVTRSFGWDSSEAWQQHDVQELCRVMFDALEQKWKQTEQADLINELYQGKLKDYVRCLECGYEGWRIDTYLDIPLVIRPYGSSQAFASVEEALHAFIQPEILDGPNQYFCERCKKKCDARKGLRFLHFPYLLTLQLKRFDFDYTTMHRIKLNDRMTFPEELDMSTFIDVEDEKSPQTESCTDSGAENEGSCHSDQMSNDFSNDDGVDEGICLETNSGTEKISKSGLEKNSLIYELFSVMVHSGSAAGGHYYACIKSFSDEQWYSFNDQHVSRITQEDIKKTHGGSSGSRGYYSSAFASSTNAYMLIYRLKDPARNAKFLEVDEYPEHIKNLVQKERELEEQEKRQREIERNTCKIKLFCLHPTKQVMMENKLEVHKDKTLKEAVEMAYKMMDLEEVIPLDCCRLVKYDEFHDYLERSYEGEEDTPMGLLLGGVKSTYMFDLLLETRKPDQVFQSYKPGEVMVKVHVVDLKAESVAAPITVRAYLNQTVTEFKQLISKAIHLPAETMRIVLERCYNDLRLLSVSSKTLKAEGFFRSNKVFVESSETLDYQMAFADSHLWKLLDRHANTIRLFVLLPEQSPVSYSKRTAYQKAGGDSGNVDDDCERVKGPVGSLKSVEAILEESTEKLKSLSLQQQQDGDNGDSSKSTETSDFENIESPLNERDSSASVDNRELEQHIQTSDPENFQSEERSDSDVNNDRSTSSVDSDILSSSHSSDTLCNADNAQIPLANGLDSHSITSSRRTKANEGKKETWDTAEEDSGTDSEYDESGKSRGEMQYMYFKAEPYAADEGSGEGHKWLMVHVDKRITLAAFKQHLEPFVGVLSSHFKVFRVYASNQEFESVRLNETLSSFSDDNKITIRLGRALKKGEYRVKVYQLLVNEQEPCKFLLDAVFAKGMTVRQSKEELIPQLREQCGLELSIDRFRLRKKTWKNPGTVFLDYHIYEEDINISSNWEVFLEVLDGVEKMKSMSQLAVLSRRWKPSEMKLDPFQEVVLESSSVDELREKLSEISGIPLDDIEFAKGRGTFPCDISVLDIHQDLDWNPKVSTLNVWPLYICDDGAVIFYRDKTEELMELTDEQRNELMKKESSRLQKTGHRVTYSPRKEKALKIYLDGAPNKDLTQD
Procedure, shortened: as §1

[4] = target: T3, USP48 (UniProt Q86UV5)
T3 sequence (whole entry): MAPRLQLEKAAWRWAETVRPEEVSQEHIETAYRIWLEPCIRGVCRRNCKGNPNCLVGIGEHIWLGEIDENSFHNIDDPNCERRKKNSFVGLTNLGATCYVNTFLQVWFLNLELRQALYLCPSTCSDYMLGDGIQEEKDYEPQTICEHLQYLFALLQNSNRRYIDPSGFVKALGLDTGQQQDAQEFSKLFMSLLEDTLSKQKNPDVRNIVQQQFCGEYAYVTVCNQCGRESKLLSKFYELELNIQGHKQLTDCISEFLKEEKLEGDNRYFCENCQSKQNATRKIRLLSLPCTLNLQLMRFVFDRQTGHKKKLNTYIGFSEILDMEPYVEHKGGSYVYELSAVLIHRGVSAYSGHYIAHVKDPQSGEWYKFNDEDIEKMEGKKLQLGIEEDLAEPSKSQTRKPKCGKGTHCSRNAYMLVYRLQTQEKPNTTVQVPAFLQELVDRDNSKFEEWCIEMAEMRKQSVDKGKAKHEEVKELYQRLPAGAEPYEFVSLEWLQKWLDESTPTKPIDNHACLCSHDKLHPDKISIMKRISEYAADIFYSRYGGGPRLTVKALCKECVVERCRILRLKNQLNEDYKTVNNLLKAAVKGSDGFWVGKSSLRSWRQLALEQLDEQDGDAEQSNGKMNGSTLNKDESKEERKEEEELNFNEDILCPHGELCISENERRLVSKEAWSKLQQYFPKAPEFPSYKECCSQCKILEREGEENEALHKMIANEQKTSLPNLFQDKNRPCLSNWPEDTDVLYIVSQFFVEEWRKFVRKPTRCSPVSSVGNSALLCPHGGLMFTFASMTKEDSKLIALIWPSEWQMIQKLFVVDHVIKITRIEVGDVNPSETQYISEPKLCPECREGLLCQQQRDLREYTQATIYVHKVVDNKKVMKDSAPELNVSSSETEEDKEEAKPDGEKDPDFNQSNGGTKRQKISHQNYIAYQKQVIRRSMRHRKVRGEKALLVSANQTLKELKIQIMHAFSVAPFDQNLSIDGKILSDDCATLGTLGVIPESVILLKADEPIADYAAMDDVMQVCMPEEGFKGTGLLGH
Procedure, shortened: as §1

[5] = target: T4, USP5 (UniProt P45974)
T4 sequence (whole entry): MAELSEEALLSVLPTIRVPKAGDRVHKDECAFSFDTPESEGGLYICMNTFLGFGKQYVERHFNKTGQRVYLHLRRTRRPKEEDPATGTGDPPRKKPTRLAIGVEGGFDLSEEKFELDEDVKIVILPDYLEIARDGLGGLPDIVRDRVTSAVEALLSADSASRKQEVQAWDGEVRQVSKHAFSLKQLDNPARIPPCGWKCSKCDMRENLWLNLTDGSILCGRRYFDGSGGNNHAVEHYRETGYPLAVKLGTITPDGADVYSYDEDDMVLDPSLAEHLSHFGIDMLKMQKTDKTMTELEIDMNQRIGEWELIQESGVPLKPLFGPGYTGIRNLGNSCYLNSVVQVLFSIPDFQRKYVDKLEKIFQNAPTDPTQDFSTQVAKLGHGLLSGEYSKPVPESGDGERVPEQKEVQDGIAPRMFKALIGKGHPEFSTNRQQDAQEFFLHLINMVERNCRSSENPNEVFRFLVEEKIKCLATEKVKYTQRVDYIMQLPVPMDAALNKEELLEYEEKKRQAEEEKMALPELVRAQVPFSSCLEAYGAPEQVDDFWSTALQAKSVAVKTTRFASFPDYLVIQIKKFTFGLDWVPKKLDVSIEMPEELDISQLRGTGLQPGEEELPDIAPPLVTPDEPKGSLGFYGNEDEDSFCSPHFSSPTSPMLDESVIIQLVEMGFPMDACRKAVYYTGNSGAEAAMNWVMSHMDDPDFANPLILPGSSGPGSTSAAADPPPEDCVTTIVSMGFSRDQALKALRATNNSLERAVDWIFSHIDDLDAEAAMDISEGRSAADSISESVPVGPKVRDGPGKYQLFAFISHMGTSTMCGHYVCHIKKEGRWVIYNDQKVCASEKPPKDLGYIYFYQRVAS
Procedure, shortened: as §1

[6] = target: USP54 (UniProt Q70EL1)
Procedure, shortened: as §1

[7] = target: USP7 (UniProt Q93009)
Sequence of USP7 (Q93009 whole entry, looked up): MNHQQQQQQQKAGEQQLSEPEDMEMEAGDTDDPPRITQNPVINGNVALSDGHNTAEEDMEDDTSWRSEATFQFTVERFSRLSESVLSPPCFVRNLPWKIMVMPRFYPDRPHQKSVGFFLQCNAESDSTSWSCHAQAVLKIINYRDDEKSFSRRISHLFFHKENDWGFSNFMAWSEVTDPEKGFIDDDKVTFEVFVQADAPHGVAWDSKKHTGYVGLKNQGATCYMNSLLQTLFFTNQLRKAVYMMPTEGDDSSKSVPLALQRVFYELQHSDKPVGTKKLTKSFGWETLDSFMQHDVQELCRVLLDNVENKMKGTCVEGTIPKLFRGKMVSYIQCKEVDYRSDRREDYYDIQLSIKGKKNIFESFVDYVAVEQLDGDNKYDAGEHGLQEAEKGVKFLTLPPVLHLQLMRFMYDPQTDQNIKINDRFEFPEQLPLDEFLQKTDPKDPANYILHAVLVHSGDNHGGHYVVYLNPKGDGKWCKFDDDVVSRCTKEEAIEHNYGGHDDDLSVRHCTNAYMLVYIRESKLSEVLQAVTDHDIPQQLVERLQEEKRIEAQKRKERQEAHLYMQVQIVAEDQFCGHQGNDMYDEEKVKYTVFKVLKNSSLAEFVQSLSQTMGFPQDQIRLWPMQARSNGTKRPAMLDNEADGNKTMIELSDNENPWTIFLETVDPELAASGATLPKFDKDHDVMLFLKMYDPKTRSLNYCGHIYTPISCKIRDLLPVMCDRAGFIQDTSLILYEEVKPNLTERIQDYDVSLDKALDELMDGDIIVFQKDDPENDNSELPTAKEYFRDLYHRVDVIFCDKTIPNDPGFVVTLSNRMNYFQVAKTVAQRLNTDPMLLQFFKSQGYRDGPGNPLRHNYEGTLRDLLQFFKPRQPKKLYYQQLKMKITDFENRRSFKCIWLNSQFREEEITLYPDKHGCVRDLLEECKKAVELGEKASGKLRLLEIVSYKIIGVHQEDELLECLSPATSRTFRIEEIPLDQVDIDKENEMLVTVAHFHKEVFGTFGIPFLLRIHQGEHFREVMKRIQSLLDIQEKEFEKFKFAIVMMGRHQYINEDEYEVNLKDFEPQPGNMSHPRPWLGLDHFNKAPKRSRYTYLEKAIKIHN
Procedure, shortened: as §1

[8] = target: T5, USP8 (UniProt P40818)
T5 sequence (whole entry): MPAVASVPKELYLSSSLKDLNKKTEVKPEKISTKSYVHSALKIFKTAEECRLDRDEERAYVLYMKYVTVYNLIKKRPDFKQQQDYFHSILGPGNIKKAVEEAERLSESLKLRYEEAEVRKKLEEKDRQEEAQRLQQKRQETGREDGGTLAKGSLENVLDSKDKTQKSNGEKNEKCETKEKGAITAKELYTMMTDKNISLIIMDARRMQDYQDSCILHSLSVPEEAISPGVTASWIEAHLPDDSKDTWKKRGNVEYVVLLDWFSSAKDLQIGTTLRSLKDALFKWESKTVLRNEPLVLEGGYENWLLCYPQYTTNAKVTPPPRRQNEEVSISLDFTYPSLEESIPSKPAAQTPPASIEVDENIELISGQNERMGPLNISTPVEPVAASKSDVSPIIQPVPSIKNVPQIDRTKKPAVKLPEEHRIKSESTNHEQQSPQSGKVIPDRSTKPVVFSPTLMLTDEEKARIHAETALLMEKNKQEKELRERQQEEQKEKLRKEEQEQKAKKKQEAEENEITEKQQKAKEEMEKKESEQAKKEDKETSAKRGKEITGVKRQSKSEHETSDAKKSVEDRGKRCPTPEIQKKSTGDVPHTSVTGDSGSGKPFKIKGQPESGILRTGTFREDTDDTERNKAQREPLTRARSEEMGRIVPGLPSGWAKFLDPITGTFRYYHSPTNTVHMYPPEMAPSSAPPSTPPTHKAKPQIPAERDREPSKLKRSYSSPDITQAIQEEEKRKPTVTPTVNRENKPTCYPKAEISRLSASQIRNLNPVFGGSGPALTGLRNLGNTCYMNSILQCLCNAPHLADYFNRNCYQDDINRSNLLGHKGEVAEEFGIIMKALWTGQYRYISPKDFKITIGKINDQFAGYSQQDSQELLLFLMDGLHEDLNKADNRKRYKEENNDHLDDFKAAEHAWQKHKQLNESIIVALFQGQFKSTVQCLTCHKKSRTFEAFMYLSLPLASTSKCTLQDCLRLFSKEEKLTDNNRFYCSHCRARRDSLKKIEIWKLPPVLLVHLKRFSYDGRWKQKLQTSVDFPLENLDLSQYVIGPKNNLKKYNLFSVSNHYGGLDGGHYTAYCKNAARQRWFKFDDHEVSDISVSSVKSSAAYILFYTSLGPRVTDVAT
Procedure, shortened: as §1

[9] = target: USP9X (UniProt Q93008)
Sequence of USP9X (Q93008 whole entry): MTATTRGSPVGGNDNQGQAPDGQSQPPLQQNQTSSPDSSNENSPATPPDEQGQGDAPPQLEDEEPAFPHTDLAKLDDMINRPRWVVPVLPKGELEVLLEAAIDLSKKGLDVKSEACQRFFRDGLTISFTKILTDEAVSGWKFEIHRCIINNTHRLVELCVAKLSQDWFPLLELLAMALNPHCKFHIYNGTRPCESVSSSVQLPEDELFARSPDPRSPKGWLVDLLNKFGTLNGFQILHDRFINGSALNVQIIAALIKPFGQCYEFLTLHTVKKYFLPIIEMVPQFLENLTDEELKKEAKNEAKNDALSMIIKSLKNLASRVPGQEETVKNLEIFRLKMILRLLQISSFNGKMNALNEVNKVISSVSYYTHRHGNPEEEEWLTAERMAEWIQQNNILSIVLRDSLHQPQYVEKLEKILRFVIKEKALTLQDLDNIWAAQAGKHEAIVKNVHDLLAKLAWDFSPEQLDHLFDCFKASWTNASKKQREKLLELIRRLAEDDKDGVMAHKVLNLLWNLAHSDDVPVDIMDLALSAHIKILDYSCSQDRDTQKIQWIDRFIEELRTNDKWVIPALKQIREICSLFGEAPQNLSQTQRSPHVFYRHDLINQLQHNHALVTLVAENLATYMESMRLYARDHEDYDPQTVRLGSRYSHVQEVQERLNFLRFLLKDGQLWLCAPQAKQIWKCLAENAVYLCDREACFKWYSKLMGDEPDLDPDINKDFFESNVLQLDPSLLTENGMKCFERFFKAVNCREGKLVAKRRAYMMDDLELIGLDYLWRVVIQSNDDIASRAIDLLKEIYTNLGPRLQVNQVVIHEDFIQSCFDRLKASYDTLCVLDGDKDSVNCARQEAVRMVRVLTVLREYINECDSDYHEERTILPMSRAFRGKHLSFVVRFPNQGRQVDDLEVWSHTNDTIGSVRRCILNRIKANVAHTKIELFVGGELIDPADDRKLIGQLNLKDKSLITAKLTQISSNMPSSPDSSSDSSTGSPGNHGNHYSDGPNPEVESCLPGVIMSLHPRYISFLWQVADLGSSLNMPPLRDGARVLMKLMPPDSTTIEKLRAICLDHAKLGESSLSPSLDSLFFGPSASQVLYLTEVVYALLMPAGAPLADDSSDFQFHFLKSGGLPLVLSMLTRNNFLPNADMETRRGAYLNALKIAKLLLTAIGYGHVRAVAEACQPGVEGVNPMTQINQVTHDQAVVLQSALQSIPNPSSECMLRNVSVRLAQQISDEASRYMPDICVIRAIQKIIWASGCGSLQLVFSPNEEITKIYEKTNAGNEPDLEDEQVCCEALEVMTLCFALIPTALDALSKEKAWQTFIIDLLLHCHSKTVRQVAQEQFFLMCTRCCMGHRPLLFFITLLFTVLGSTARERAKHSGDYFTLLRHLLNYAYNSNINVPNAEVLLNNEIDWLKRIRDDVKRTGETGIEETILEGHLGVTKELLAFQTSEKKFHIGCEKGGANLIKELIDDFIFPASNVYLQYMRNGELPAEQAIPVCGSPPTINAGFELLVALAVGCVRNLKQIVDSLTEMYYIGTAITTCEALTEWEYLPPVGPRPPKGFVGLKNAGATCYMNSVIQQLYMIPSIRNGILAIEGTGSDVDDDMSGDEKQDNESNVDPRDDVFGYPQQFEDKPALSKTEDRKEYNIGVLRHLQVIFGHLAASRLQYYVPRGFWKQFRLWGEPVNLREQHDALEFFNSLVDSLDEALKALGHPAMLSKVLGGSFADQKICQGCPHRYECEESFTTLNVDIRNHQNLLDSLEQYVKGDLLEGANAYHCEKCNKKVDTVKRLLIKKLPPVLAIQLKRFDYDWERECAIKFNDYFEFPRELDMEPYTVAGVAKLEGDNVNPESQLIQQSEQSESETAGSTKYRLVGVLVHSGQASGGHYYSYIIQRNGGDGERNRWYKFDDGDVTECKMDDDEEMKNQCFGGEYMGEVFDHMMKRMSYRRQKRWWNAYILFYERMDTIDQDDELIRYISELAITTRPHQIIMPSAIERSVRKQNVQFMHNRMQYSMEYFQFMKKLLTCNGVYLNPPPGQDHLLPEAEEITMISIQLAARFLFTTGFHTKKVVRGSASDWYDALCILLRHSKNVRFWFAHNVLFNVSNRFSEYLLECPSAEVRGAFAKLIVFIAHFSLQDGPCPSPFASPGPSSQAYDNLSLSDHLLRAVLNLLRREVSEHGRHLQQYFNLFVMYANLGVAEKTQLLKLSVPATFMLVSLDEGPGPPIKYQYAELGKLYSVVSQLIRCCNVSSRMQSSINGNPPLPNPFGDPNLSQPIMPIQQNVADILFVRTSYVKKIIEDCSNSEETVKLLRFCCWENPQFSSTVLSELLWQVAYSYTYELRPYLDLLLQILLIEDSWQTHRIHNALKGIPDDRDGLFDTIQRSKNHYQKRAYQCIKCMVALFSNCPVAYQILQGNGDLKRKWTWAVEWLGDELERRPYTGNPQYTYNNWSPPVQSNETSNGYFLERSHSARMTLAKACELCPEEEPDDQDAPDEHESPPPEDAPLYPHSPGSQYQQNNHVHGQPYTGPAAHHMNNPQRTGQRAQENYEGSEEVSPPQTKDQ
Procedure, shortened: as §1

[10] = target: UniProt O00487
Sequence of UniProt O00487 (O00487 whole entry): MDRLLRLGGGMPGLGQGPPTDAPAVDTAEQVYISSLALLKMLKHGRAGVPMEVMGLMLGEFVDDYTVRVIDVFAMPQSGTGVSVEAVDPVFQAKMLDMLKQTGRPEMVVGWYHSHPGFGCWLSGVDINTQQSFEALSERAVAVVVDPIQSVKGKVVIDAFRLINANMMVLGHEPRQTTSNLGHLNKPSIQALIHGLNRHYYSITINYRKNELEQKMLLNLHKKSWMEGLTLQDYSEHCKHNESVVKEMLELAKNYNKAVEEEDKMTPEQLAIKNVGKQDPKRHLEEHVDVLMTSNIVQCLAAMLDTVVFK
Procedure, shortened: as §1

Measured: log2 ratio of Biotin-Ahx-Ub-VS probe labelling

Cc1ccc(CC(NC(=O)CCl)c2ccccn2)cc1.Cl (stereo not given)
inactive: [1] -0.109 | [2] 0.168 | [3] 0.0361 | [4] 0.0528 | [5] -0.125 | [6] 0.195 | [7] -0.0773 | [8] 0.0199 | [9] 0.139 | [10] 0.244

Source: the supplement of paper PMC11732987, “Enantioselective OTUD7B fragment discovery through chemoproteomics screening and high-throughput optimisation” (Communications Chemistry, 2025)
